Reference: PubChem BioAssay AID1159580 (chemical genetic matrix, 2015)
Out of some 5,500 compounds screened, about 2,000 (36%) were called active. Inconclusive results (about 18%) are left out. No stated cut-off is given here; in the data, active means normalized growth mostly below about 0.91 (no sharp cut-off); inconclusive means no clear call, values can overlap the other calls; inactive means mostly above about 0.92. The list shows a part of the results.

Assay: chemical genetic growth profiling, strain panel (AID 1159580);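 further: tested at 20 µM; growth read once vehicle control cultures reached saturation at 30 °C; 1 = growth at the plate median or of vehicle wells; lower values mean less growth of the strain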
Settings: growth OD

Measured: normalized growth

OC[C@@H](O)[C@@H](O[C@@H]1O[C@H](CO)[C@@H](O)[C@H](O)[C@H]1O)[C@H](O)[C@@H](O)CO
inactive: S. cerevisiae deletion strains, locus YJR075W, strain HOC1, hits give low values 1.01 | S. cerevisiae deletion strains, locus YKL009W, strain mrt4, hits give low values 1.02 | S. cerevisiae deletion strains, locus YKL068W, hits give low values 0.999 | S. cerevisiae deletion strains, locus YKL085W, strain MDH1 (second series), hits give low values 0.998 | S. cerevisiae deletion strains, locus YKL085W, strain MDH1, hits give low values 0.998 | S. cerevisiae deletion strains, locus YKL160W, strain elf1, hits give low values 1.02 | S. cerevisiae deletion strains, locus YKL190W, strain CNB1, hits give low values 1 | S. cerevisiae deletion strains, locus YKR001C, strain vps1, hits give low values 1.02 | S. cerevisiae deletion strains, locus YKR026C, strain gcn3, hits give low values 0.991 | S. cerevisiae deletion strains, locus YKR091W, strain srl3, hits give low values 0.996 | S. cerevisiae deletion strains, locus YLL001W, strain dnm1, hits give low values 1.01 | S. cerevisiae deletion strains, locus YLL026W, hits give low values 0.994 | S. cerevisiae deletion strains, locus YLL041C, strain sdh2, hits give low values 0.989 | S. cerevisiae deletion strains, locus YLR027C, strain aat2, hits give low values 0.997 | S. cerevisiae deletion strains, locus YLR039C, strain RIC1, hits give low values 1.06 | S. cerevisiae deletion strains, locus YLR058C, strain SHM2, hits give low values 1.01 | S. cerevisiae deletion strains, locus YLR102C, strain apc9, hits give low values 1.01 | S. cerevisiae deletion strains, locus YLR113W, strain HOG1, hits give low values 0.99 | S. cerevisiae deletion strains, locus YLR221C, strain rsa3, hits give low values 1.04 | S. cerevisiae deletion strains, locus YLR258W, strain gsy2, hits give low values 1 | S. cerevisiae deletion strains, locus YLR262C, strain YPT6 (second series), hits give low values 1.01 | S. cerevisiae deletion strains, locus YLR262C, strain YPT6, hits give low values 1.05 | S. cerevisiae deletion strains, locus YLR268W, strain sec22, hits give low values 0.999 | S. cerevisiae deletion strains, locus YLR320W, strain mms22, hits give low values 1.04 | S. cerevisiae deletion strains, locus YLR330W, strain CHS5, hits give low values 1.01 | S. cerevisiae deletion strains, locus YLR342W, strain FKS1 (second series), hits give low values 1.12 | S. cerevisiae deletion strains, locus YLR342W, strain FKS1, hits give low values 0.974 | S. cerevisiae deletion strains, locus YLR357W, strain rsc2, hits give low values 0.958 | S. cerevisiae deletion strains, locus YLR370C, strain arc18, hits give low values 0.996 | S. cerevisiae deletion strains, locus YLR371W, strain rom2, hits give low values 1.01 | S. cerevisiae deletion strains, locus YLR384C, strain iki3, hits give low values 0.999 | S. cerevisiae deletion strains, locus YLR418C, strain cdc73, hits give low values 0.974 | S. cerevisiae deletion strains, locus YML016C, strain PPZ1, hits give low values 1.01 | S. cerevisiae deletion strains, locus YML032C, strain rad52, hits give low values 1.05 | S. cerevisiae deletion strains, locus YML120C, strain ndi1, hits give low values 0.985 | S. cerevisiae deletion strains, locus YML124C, strain tub3, hits give low values 1.01 | S. cerevisiae deletion strains, locus YMR058W, strain fet3, hits give low values 0.99 | S. cerevisiae deletion strains, locus YMR078C, strain ctf18, hits give low values 1.02 | S. cerevisiae deletion strains, locus YMR125W, strain sto1, hits give low values 0.938 | S. cerevisiae deletion strains, locus YMR129W, hits give low values 0.992 | S. cerevisiae deletion strains, locus YMR205C, strain PFK2, hits give low values 1.03 | S. cerevisiae deletion strains, locus YMR223W, strain ubp8, hits give low values 1.06 | S. cerevisiae deletion strains, locus YMR231W, strain pep5, hits give low values 0.983 | S. cerevisiae deletion strains, locus YMR263W, strain SAP30, hits give low values 1.02 | S. cerevisiae deletion strains, locus YMR307W, strain GAS1, hits give low values 1.1 | S. cerevisiae deletion strains, locus YNL067W, strain RPL9B, hits give low values 0.998 | S. cerevisiae deletion strains, locus YNL071W, strain lat1, hits give low values 0.986 | S. cerevisiae deletion strains, locus YNL128W, strain TEP1, hits give low values 0.985 | S. cerevisiae deletion strains, locus YNL153C, strain GIM3, hits give low values 1 | S. cerevisiae deletion strains, locus YNL183C, strain NPR1, hits give low values 0.982 | S. cerevisiae deletion strains, locus YNL209W, strain ssb2, hits give low values 0.999 | S. cerevisiae deletion strains, locus YNL233W, strain BNI4, hits give low values 1.02 | S. cerevisiae deletion strains, locus YNL248C, strain rpa49, hits give low values 0.976 | S. cerevisiae deletion strains, locus YNL250W, strain rad50, hits give low values 1.02 | S. cerevisiae deletion strains, locus YNL271C, strain bni1, hits give low values 1.03 | S. cerevisiae deletion strains, locus YNL298W, strain CLA4, hits give low values 1.02 | S. cerevisiae deletion strains, locus YNL307C, strain MCK1, hits give low values 1.03 | S. cerevisiae deletion strains, locus YNL322C, strain KRE1 (second series), hits give low values 0.991 | S. cerevisiae deletion strains, locus YNL322C, strain KRE1, hits give low values 1.01 | S. cerevisiae deletion strains, locus YNR049C, strain mso1, hits give low values 0.993 | S. cerevisiae deletion strains, locus YNR052C, strain pop2, hits give low values 1.01 | S. cerevisiae deletion strains, locus YOL006C, strain TOP1, hits give low values 1.07 | S. cerevisiae deletion strains, locus YOL012C, strain htz1 1.19 | S. cerevisiae deletion strains, locus YOL147C, strain pex11, hits give low values 1.01 | S. cerevisiae deletion strains, locus YOR001W, strain rrp6, hits give low values 0.968 | S. cerevisiae deletion strains, locus YOR061W, strain CKA2, hits give low values 1.02 | S. cerevisiae deletion strains, locus YOR069W, strain VPS5, hits give low values 1.01 | S. cerevisiae deletion strains, locus YOR070C, strain gyp1, hits give low values 0.994 | S. cerevisiae deletion strains, locus YOR080W, strain dia2, hits give low values 0.995 | S. cerevisiae deletion strains, locus YOR083W, strain WHI5, hits give low values 1.03 | S. cerevisiae deletion strains, locus YOR106W, strain vam3, hits give low values 0.998 | S. cerevisiae deletion strains, locus YOR136W, strain idh2, hits give low values 1.02 | S. cerevisiae deletion strains, locus YOR144C, strain elg1, hits give low values 1 | S. cerevisiae deletion strains, locus YOR184W, strain ser1, hits give low values 1.08 | S. cerevisiae deletion strains, locus YOR231W, strain MKK1, hits give low values 1 | S. cerevisiae deletion strains, locus YOR265W, strain rbl2, hits give low values 1 | S. cerevisiae deletion strains, locus YOR270C, strain vph1, hits give low values 0.956 | S. cerevisiae deletion strains, locus YOR290C, strain snf2, hits give low values 1 | S. cerevisiae deletion strains, locus YOR316C, strain cot1, hits give low values 1.01 | S. cerevisiae deletion strains, locus YPL051W, strain arl3, hits give low values 1.02 | S. cerevisiae deletion strains, locus YPL055C, strain LGE1, hits give low values 0.991 | S. cerevisiae deletion strains, locus YPL078C, strain atp4, hits give low values 1 | S. cerevisiae deletion strains, locus YPL106C, strain sse1, hits give low values 1.01 | S. cerevisiae deletion strains, locus YPL240C, strain hsp82, hits give low values 0.997 | S. cerevisiae deletion strains, locus YPL241C, strain CIN2, hits give low values 1.01 | S. cerevisiae deletion strains, locus YPL256C, strain CLN2, hits give low values 0.985 | S. cerevisiae deletion strains, locus YPR119W, strain clb2, hits give low values 1 | S. cerevisiae deletion strains, locus YPR141C, strain kar3, hits give low values 1.02 | S. cerevisiae deletion strains, locus YPR163C, strain tif3, hits give low values 1.01 | S. cerevisiae deletion strains, locus YPR167C, strain met16, hits give low values 1 | S. cerevisiae deletion strains, strain wtn01, hits give low values 0.992 | S. cerevisiae strains, strain wild type, hits give low values 1.02
